DT40 TDP1 CPT = qHTS for Inhibitors of human tyrosyl-DNA phosphodiesterase 1 (TDP1): qHTS in cells in presence of CPT; Potency, µM (titrated, usually from 46.2 µM), usual class: inhibitors; 12% of 420,000 active; chicken DT40 Tdp1-/-;hTDP1 cells + 20 nM CPT, ATP luminescence, 48 h; AID 686979, 2013; note: nearly all actives have a fitted effect of over 55% in size
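Chicken DT40 Tdp1-/- cells stably complemented with human TDP1 were seeded at 400 cells/well in medium containing 20 nM camptothecin, exposed to pin-transferred compounds, and grown at 37 °C for at least 48 hr. Viability was read as ATP luminescence.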
DT40 TDP1 no CPT = qHTS for Inhibitors of human tyrosyl-DNA phosphodiesterase 1 (TDP1): qHTS in cells in absence of CPT; 15% of 420,000 active; DT40 Tdp1-/- hTDP1 cells, no CPT, ATP luminescence, 48 h; AID 686978, 2013; Potency, µM (titrated, usually from 46.2 µM), most hits filed as inhibitors; note: nearly all actives have a fitted effect of over 55% in size
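Camptothecin absent (DMSO only). Human TDP1-complemented DT40 knockout cells, 400 cells/well, 37 °C for minimum 48 hr; ATP measured via CellTiter-Glo, 30 min dark incubation, luminescence.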
IL-1B inflam inh = qHTS for Inhibitors of Inflammasome Signaling: IL-1-beta AlphaLISA Primary Screen; THP-1 LPS/ATP IL-1B secretion, AlphaLISA, 16 h; hits give low values; activity change, % at 57.5 µM; 4.7% of 360,000 active; AID 743279, 2014; in the data active = activity change below about -50%; inconclusive = mostly about -30% to -49%
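Secreted IL-1B measured by AlphaLISA bead assay after 16 h compound exposure of THP-1 cells; compounds (final up to 57.5 uM) added 1 h before LPS (250 ng/mL) and ATP (1.25 mM) stimulation; lower signal means less secretion.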
ALOX12 inh = Primary qHTS assay for inhibitors of human arachidonate 12S-lipoxygenase (ALOX12): Round 2; 1.1% of 580,000 active; purified 12hLO, xylenol orange hydroperoxide absorbance; Potency, µM (top dose mostly 108 µM), most hits filed as inhibitors; AID 1671190, 2021
Target sequence (P18054 whole entry, looked up): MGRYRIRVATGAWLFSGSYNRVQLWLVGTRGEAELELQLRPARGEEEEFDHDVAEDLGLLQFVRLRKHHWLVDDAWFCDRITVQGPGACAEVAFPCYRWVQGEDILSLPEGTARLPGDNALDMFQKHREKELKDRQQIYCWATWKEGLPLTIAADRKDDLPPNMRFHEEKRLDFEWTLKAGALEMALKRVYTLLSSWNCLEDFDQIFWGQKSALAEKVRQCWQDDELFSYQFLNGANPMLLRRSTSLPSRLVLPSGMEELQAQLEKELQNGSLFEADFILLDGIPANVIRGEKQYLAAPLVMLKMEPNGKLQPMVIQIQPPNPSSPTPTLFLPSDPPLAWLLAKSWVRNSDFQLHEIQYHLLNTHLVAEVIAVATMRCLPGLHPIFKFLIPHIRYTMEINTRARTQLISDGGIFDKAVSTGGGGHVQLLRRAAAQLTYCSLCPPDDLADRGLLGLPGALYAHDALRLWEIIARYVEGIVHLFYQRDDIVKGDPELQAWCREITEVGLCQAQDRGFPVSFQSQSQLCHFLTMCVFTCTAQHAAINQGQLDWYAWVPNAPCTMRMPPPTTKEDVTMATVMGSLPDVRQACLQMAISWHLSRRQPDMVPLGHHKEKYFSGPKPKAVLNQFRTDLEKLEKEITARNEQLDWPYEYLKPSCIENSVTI
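Hydroperoxide product was detected by ferrous iron/xylenol orange as the 573 to 405 nm absorbance ratio. Arachidonic acid at 40 uM (final) was turned over for 30 min at room temperature by 150 nM human 12hLO, pH 7.0 Hepes buffer, after 15 min compound preincubation.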
HT1080NT lethal = qHTS for induction of synthetic lethality in tumor cells producing 2HG: qHTS for the HT-1080-NT fibrosarcoma cell line; AID 686970, 2013; Potency, µM (top dose mostly 46.1 µM), most hits filed as cytotoxic; HT-1080-NT fibrosarcoma viability, CellTiter-Glo ATP luminescence, 48 h; 1.6% of 360,000 active;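 note: NT is the 2HG producing partner of a matched IDH1 knockdown line; nearly all actives have a fitted effect of over 55% in size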
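Fibrosarcoma NT cells, 750 per well in 5% FBS RPMI, were exposed to compound for 48 hours. Viability: CellTiter-Glo luminescence.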
HT1080 IDH1KD tx = qHTS for induction of synthetic lethality in tumor cells producing 2HG: qHTS for the HT-1080-IDH1KD cell line | HT-1080 IDH1 knockdown viability, ATP luminescence, 48 h | Potency, µM (titrated, usually from 46.1 µM), most hits filed as cytotoxic | 2% of 360,000 active | AID 686971, 2013
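Assay cells: HT-1080 with IDH1 knockdown, 750 per well, RPMI/5% FBS. Exposure: 48 h at 37 °C following 2 h pre-incubation. Read: CellTiter-Glo luminescence; fitted concentration-response, curve class assigned.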
Each line names hits and unclear results; the compound was inactive in the other large screens. This is one part of a sample in which hits are shown more often than they occur. Unless noted, calls come from the whole dose curve; as a rule, active = well fitted curve in the direction sought with a large enough effect; inconclusive = small, poorly fitted or top-dose-only effect, or another doubt; inactive = no such curve, though single readings can be large; an effect the other way counts as inactive or inconclusive.

Cc1cccc(CN(CC(=O)N/N=C/c2cccs2)S(=O)(=O)c2ccc(Cl)cc2)c1	DT40 TDP1 CPT inconclusive, DT40 TDP1 no CPT 29.1µM, HT1080 IDH1KD tx inconclusive
Cc1ccc(C(=O)Nc2cccc(-c3nc(CNC(=O)c4cccc(C)c4C)c(C)o3)c2)s1	DT40 TDP1 CPT 23µM, DT40 TDP1 no CPT 21µM (no result: IL-1B inflam inh, HT1080NT lethal, HT1080 IDH1KD tx)
CC(=O)c1ccc(NC(=O)COC(=O)Cc2cccc3ccccc23)cc1	none (no result: DT40 TDP1 CPT, DT40 TDP1 no CPT, IL-1B inflam inh, HT1080NT lethal, HT1080 IDH1KD tx)
CC(=O)Nc1cc([N+](=O)[O-])cc(NC(C)=O)c1NC(C)=O	DT40 TDP1 CPT 7.1µM, DT40 TDP1 no CPT inconclusive (no result: IL-1B inflam inh, ALOX12 inh, HT1080NT lethal, HT1080 IDH1KD tx)
NC(=O)N=Nc1c(O)n(Cc2ccccc2)c2ccc(Br)cc12	none
CC(=O)c1c(C)[nH]c(C(=O)OCc2ccc(F)cc2Cl)c1C	DT40 TDP1 CPT 15µM, DT40 TDP1 no CPT 13µM
CC1(C)CCN2CCC(C)(C)c3c(O)ccc1c32	DT40 TDP1 CPT 3.26µM, DT40 TDP1 no CPT 3.66µM, ALOX12 inh inconclusive, HT1080NT lethal inconclusive, HT1080 IDH1KD tx inconclusive
C1CNC(c2nc(CCOCC3CC3)no2)C1 (configuration not stated)	none (no result: DT40 TDP1 CPT, DT40 TDP1 no CPT, IL-1B inflam inh, HT1080NT lethal, HT1080 IDH1KD tx)
O=C(O)C(c1ccccc1)N1C(=O)/C(=C\c2ccc(-c3ccccc3Cl)o2)SC1=S (configuration not stated)	none
COc1ccc(CN(C)C2CCc3nn(C)c(=O)n3CC2)cc1Cn1cccn1 (configuration not stated)	none (no result: DT40 TDP1 CPT, DT40 TDP1 no CPT, IL-1B inflam inh, HT1080NT lethal, HT1080 IDH1KD tx)
CN(C)NC1=CC(=[N+]2CCCC2)CC(C)(C)C1	DT40 TDP1 no CPT inconclusive
COc1cccc(-c2nnc3sc(C4CCCCC4)nn23)c1	DT40 TDP1 CPT 18µM, DT40 TDP1 no CPT 21µM, IL-1B inflam inh -93
CC(C)(C)OC(=O)NCCCCCNC(=O)c1nc[nH]c1C(=O)N1CCN(C(=O)OC(C)(C)C)CC1	DT40 TDP1 CPT inconclusive, DT40 TDP1 no CPT 16µM, ALOX12 inh inconclusive
O=C(C1CCC(Cn2c(=S)[nH]c3ccccc3c2=O)CC1)N1CCN(c2ccccn2)CC1 (configuration not stated)	DT40 TDP1 CPT inconclusive, DT40 TDP1 no CPT 23µM
CCOC(=O)c1ccccc1NC(=O)CSc1c(C(C)C)cnc2c1c(=O)n(C)c(=O)n2C	none (no result: DT40 TDP1 CPT, DT40 TDP1 no CPT, IL-1B inflam inh, HT1080NT lethal, HT1080 IDH1KD tx)
Cc1ncoc1C(=O)N1CCC2(CC1)CC(N(Cc1ccc(F)cc1)C1CC1)CCO2 (configuration not stated)	none (no result: DT40 TDP1 CPT, DT40 TDP1 no CPT, IL-1B inflam inh, HT1080NT lethal, HT1080 IDH1KD tx)
COc1ccc(OCC(O)Cn2c(=N)n(CCN3CCCCC3)c3ccccc32)cc1 (configuration not stated)	DT40 TDP1 CPT 13µM, DT40 TDP1 no CPT 18µM, IL-1B inflam inh -57, ALOX12 inh inconclusive, HT1080NT lethal 18µM, HT1080 IDH1KD tx inconclusive
COc1cccc(C(=O)N2[C@@H]3CC[C@H]2CC(NC(=O)c2cnc(C)cn2)C3)c1C (some centres not stated)	none (no result: DT40 TDP1 CPT, DT40 TDP1 no CPT, IL-1B inflam inh, HT1080NT lethal, HT1080 IDH1KD tx)
O=S(=O)(c1ccccc1)c1cnc(-c2ccccc2)nc1N1CCCC1	DT40 TDP1 no CPT 18µM
Cc1cccc(CSc2ncc(CO)n2C)c1	DT40 TDP1 no CPT inconclusive
Cc1ccsc1/C=C/C1=Cc2c(sc(N)c2C#N)C(C)(C)C1	ALOX12 inh 18µM (no result: DT40 TDP1 CPT, DT40 TDP1 no CPT, IL-1B inflam inh, HT1080NT lethal, HT1080 IDH1KD tx)
NC(=O)NN=C1CC2CC1C1C=CCC21 (configuration not stated)	none
COc1ccccc1-c1c(C)nn2c(N)c(-c3ccccc3)cnc12	DT40 TDP1 CPT 6.5µM, DT40 TDP1 no CPT 5.8µM, IL-1B inflam inh -74
COc1ccc2[nH]cc(CCNc3nc(-c4ccc(N(C)C)cc4)nc4ccccc34)c2c1	DT40 TDP1 CPT 15µM, DT40 TDP1 no CPT 23µM, ALOX12 inh inconclusive (no result: IL-1B inflam inh, HT1080NT lethal, HT1080 IDH1KD tx)
